Exocytosis inh: lytic granule exocytosis inhibition; TALL-104 LAMP-1 surface exposure, flow cytometry; cells stimulated with thapsigargin and PMA; inhibition, % at 10 µM; actives 0.66% (n = 360,000);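 active means inhibition above about 55%, limit read from the data; inconclusive means no clear call, values can overlap the other calls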
JMJD2C inh: blocks human GASC-1 demethylase activity; Q9H3R0; GST-JMJD2C(1-420) H3K9me3 demethylation, DELFIA europium; inhibition, % at 2.35 µM; actives 0.069% (n = 330,000); AID 2099;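 active means more than half of a compound's replicate wells show inhibition beyond 50%, single wells judged on their own value; inconclusive means some, but no more than half, of replicates pass 50% inhibition; inactive means no replicate passes 50% inhibition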;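 further: signal counts dimethyl H3K9 product captured on neutravidin plate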
Target sequence (Q9H3R0 1-420 limits assumed): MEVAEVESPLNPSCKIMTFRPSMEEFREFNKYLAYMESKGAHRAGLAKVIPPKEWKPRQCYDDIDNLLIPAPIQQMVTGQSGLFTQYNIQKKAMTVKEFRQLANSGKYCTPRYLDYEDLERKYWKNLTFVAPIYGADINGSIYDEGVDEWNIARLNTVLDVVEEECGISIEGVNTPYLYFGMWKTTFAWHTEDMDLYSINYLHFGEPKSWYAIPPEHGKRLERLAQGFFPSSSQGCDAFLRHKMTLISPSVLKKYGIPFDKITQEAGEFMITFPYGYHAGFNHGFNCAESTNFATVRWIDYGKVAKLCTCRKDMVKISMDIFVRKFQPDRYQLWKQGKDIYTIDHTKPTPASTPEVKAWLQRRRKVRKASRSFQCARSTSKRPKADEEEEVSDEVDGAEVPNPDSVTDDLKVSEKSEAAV
M18AAP inhibitor: PfM18AAP enzyme inhibition | actives 1.2% (n = 290,000) | AID 1822 | recombinant PfM18AAP, H-Glu-NHMec fluorogenic cleavage | inhibition, % at 7.35 µM;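 active means inhibition above the campaign mean inhibition over all tested compounds plus 3 SD, cut at about 28% in these data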
beta cell repl: inducers of beta-cell replication in MIN6 cells | actives 0.29% (n = 330,000) | proliferation, % at 10 µM | MIN6 cells proliferation, ATPlite luminescence, 48 h; cells starved in 0.2% serum; 100% = growth in 10% serum;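 active means compounds whose signal lies at least 3.5 SD above the mean of all wells on their plate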
ALR inh: inhibitors of human sulfhydryl oxidase ALR | P55789 | purified ALR, DTT oxidation, H2O2 HRP-luminol luminescence | inhibition, % (no concentration beside the values) | actives 3.8% (n = 290,000) | AID 485317;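 active means mean replicate inhibition above about 79%, with every replicate also reaching it, limit read from the data; inconclusive means only one of the two criteria met; inactive means mean below limit and not every replicate reaching it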
Target sequence (P55789 whole entry, looked up): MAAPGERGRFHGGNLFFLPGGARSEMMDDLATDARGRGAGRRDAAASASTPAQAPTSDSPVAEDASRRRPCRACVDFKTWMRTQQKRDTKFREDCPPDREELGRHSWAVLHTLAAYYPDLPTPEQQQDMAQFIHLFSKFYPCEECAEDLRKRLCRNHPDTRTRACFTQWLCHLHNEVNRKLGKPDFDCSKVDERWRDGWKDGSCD
SMARCA2 activ: SMARCA2 function activation, primary screen. MG213 cells, MMTV-luciferase reporter, dexamethasone, overnight. activation, % at 9.1 µM. actives 1% (n = 370,000). AID 652017; in the data active means activation above about 7.8%
SMARCA2 conf: confirmation of SMARCA2 (BRM) function activators | shares compounds with SMARCA2 activ | MG213 cells, MMTV-luciferase with dexamethasone, luminescence, overnight; MG213 cells expressing E1A, Rb sequestered; DMSO wells 0%, reference activator 100% | activation, % at 9.1 µM | actives 30% (n = 3,500) | AID 652260;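 active means activation above its plate's cutoff, the mean activation of tested wells plus 3 SD, cut at about 7.9% in these data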
GAL4-VP16 Luc: GAL4-VP16 reporter activation counter-screen. shares compounds with SMARCA2 activ. HEK293 GAL4-VP16 pG5luc reporter, luciferase luminescence; scaled: DMSO wells 0%, SAHA wells 100%. activation, % at 9.1 µM. actives 41% (n = 3,500);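 active means activation above the solvent-only control well mean plus 3 SD, averaged across control plates, cut at about 5.2% in these data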
Each line names hits and unclear results; the compound was inactive in the other large screens (follow-up assays come after a bar, where shown). Compounds with a hit are over-represented: about 5.4% of the library has one in this group of screens.

Oc1ccc(-n2cccc2/C=N/n2cnnc2)cc1	none
Cc1coc2c1c(C)cc1oc(=O)c(CC(=O)NCC(=O)NCC(=O)O)c(C)c12	Exocytosis inh inconclusive
Cc1cc(C)c(C(N)=O)c(SCC(=O)c2ccc(Cl)cc2)n1	none
COc1ccc(/C=C2\OC(=O)c3c(OC)cccc32)cc1OC	SMARCA2 activ 8.6 | SMARCA2 conf 22 | GAL4-VP16 Luc 14
COc1ccc(NC(=O)c2sc(SC)nc2N)cc1	JMJD2C inh inconclusive, SMARCA2 activ 11 | SMARCA2 conf inactive | GAL4-VP16 Luc inactive
Cc1ccc(S(=O)(=O)Nc2cc(C(=O)O)ccc2N2CCC(C)CC2)cc1C	none (no result: Exocytosis inh, JMJD2C inh, M18AAP inhibitor, beta cell repl, ALR inh)
CCc1c(O)nc(SCC(=O)NC(C)(C)C)n(-c2ccccc2)c1=O	SMARCA2 activ 8.1 | SMARCA2 conf inactive | GAL4-VP16 Luc inactive
COCCNC(=O)c1ccc2c(c1)NC(=O)CS2	none
CCC(=O)Nc1cc(Cl)ccc1C(=O)O	SMARCA2 activ 9.4 | SMARCA2 conf inactive | GAL4-VP16 Luc inactive
CCN1/C(=C/c2ccc3ccccc3[n+]2CC)C=Cc2ccccc21	none
CCn1c2ccccc2c2nnc(SCc3ccccc3)nc21	SMARCA2 activ 8.2 | SMARCA2 conf inactive | GAL4-VP16 Luc inactive
COC(=O)[C@@]12CCCCC3=C1N(CCC3)C(=O)[C@H]2CC(=O)NCc1cccs1	none (no result: Exocytosis inh, JMJD2C inh, M18AAP inhibitor, beta cell repl, ALR inh)
CC1(C(=O)NS(=O)(=O)c2cccc(Cl)c2)CCN1C(=O)c1ccccc1 (stereo unspecified)	none (no result: JMJD2C inh, M18AAP inhibitor, beta cell repl, ALR inh)
FC(F)(F)c1ccc(Cn2ccc3ccc(-c4ccc5ccn(Cc6ccccc6)c5c4)cc32)cc1	none (no result: Exocytosis inh, JMJD2C inh, M18AAP inhibitor, beta cell repl, ALR inh)
O=C(c1cc(-c2ccccc2O)on1)N1CCc2ccccc2C1	SMARCA2 activ 8.6 | SMARCA2 conf inactive | GAL4-VP16 Luc inactive
CCOc1cc(CNc2ccc(N3CCCCC3)cc2)cc(Br)c1OCC(=O)NC(C)(C)C	none
O=c1[nH]c2ccccc2c2nc3ccccn3c12	SMARCA2 activ 12 | SMARCA2 conf 16 | GAL4-VP16 Luc 7.1
CCC(/C=N/NC(=O)c1ccccc1F)CC	none
c1ccc2c(c1)nnn2-c1ncnc2sccc12	SMARCA2 activ 12 (no result: ALR inh) | SMARCA2 conf 9.9 | GAL4-VP16 Luc inactive
CN(C)Cc1c(C(C)(C)O)[nH]c2cc(F)ccc12	none (no result: Exocytosis inh, JMJD2C inh, M18AAP inhibitor, beta cell repl, ALR inh)
COc1cccc(-c2cnc(C(O)c3ccccc3)[nH]2)c1 (stereo unspecified)	SMARCA2 activ 9.2 (no result: JMJD2C inh, M18AAP inhibitor, beta cell repl, ALR inh) | SMARCA2 conf inactive | GAL4-VP16 Luc 8.7
Cn1c2ccccc2c(=O)c2ccc(C#CC3(N)CCCCC3)cc21	SMARCA2 activ 19 | SMARCA2 conf 44 | GAL4-VP16 Luc 19
Cc1ccc(Nc2nc(N)nc(CN3CCN(C(=O)c4ccco4)CC3)n2)cc1Cl	SMARCA2 activ 8.5 | SMARCA2 conf inactive | GAL4-VP16 Luc inactive
Nc1nc(N)nc(-c2cccc(Br)c2)n1	none (no result: JMJD2C inh, M18AAP inhibitor, beta cell repl, ALR inh)
CC1(C)Cc2c(sc(NC(=O)c3ccc4ncsc4c3)c2C(N)=O)C(C)(C)N1	SMARCA2 activ 8.5 | SMARCA2 conf 13 | GAL4-VP16 Luc 8.0
COC(=O)N1C[C@H](O)[C@H](O)C[C@@H]1c1ccccc1Br	none (no result: Exocytosis inh, JMJD2C inh, M18AAP inhibitor, beta cell repl, ALR inh)
COc1cc(-c2cc(NC=O)c3ncc(-c4ccc(C(C)=O)cc4)n3c2)ccc1O	SMARCA2 activ 14 (no result: JMJD2C inh, M18AAP inhibitor, beta cell repl, ALR inh) | SMARCA2 conf 21 | GAL4-VP16 Luc inactive
CCOC(=O)/C(C#N)=C/Nc1ccccc1OC	none
O=C(COC(=O)CN1C(=O)c2ccccc2C1=O)Nc1ccc(S(=O)(=O)N2CCCC2)cc1	SMARCA2 activ 9.4 | SMARCA2 conf inactive | GAL4-VP16 Luc inactive
COC(=O)c1cc2c(c3c4cc(C)ccc4n(S(=O)(=O)c4ccc(OC)cc4)c13)C(=O)N(Cc1ccc(C(F)(F)F)cc1)C2	none (no result: Exocytosis inh, JMJD2C inh, M18AAP inhibitor, beta cell repl, ALR inh)
CC1(C(=O)OCc2cc(=O)n3cc(Br)ccc3n2)CC1(Cl)Cl (stereo unspecified)	SMARCA2 activ 10.1 | SMARCA2 conf 9.4 | GAL4-VP16 Luc 13.3
N#CC(C#N)=Cc1ccc(NC(=O)c2ccc(Br)cc2)cc1	SMARCA2 activ 9.2 | SMARCA2 conf inactive | GAL4-VP16 Luc inactive
COc1ccccc1C(=O)Nc1ccc2c(c1)OCCO2	SMARCA2 activ 8.1 (no result: ALR inh) | SMARCA2 conf inactive | GAL4-VP16 Luc 11
NC(=O)c1ccsc1NC(=O)c1coc2ccccc2c1=O	SMARCA2 activ 9.0 | SMARCA2 conf 23 | GAL4-VP16 Luc 8.9
O=C(Cn1ncc(Cl)c(Cl)c1=O)NCC1CCCCC1	ALR inh 95.0, SMARCA2 activ 13.5 (no result: beta cell repl) | SMARCA2 conf inactive | GAL4-VP16 Luc inactive
COc1ccc(-n2c(SCC(=O)Nc3ccc(S(=O)(=O)Nc4nccs4)cc3)nnc2-c2cccs2)cc1	none (no result: Exocytosis inh, JMJD2C inh, M18AAP inhibitor, beta cell repl, ALR inh)
O=C(Nc1ccc2c(c1)OCCO2)NC12CC3CC(CC(C3)C1)C2	SMARCA2 activ 20 | SMARCA2 conf 12 | GAL4-VP16 Luc 11
COc1ccccc1NC(=O)C/C(C)=N/NC(=O)c1ccccn1	SMARCA2 activ 12 (no result: ALR inh) | SMARCA2 conf inactive | GAL4-VP16 Luc inactive
COc1cc(C(c2c(C)[nH][nH]c2=O)c2c(C)[nH][nH]c2=O)ccc1OC(C)C	none
NC(N)=N/N=C/c1ccc(OCc2ccccc2)cc1	none
COc1ccc(C(=O)NCC2CCN(C(=O)C(=O)c3cc4ccccc4o3)CC2)c(OC)c1	none (no result: Exocytosis inh, JMJD2C inh, M18AAP inhibitor, beta cell repl, ALR inh)
O=C(CCc1ccccc1)Nc1ccc2c(c1)OCCO2	SMARCA2 activ 8.2 | SMARCA2 conf 10 | GAL4-VP16 Luc 11
CCCCC(=O)N1CCC(NS(=O)(=O)c2ccc3c(c2)CCN3C(C)=O)CC1	none (no result: Exocytosis inh, JMJD2C inh, M18AAP inhibitor, beta cell repl, ALR inh)
O=[N+]([O-])c1cccnc1NCCc1c[nH]c2ccccc12	SMARCA2 activ 8.8 | SMARCA2 conf 13 | GAL4-VP16 Luc 8.4
COc1cc(C2Nc3ccccc3C(=O)N2c2ccc(Cl)cc2)c(Cl)cc1OCC(=O)O (stereo unspecified)	SMARCA2 activ 10 (no result: ALR inh) | SMARCA2 conf 12 | GAL4-VP16 Luc 9.5
COc1ccc(/C=C2/C(=O)ON=C2C)cc1Br	none
C/C(=C\C(=O)c1ccccc1)NNc1nc2ccccc2s1	none
O=C(NC(=S)Nc1cccc(O)c1)c1cncc(Br)c1	none (no result: M18AAP inhibitor)
CCC(C)NC(=O)Nc1ccc2c(c1)N(C)C(=O)c1ccccc1S2 (stereo unspecified)	none
CC1=CC2=NC(=O)/C(=C\c3cc(C)n(-c4cccc(Cl)c4)c3C)C(=N)N2O1	SMARCA2 activ 9.1 | SMARCA2 conf inactive | GAL4-VP16 Luc inactive

Source: PubChem BioAssay
